# Screens as filed in PubChem.
# Pf growth 96h = P. falciparum growth inhibition at 96 hours; 6.9% of 320,000 active; Potency, µM (highest dose often 28.7 µM), for the others: at the highest dose activity change, negative = inhibition, actives largely listed as inhibitors; P. falciparum luciferase reporter growth, 96 h; AID 504834; note: potency is the fitted concentration of half-maximal effect
#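 Cell-based qHTS: luciferase-tagged P. falciparum in erythrocytes (2% hematocrit, 0.05% parasitemia final) incubated with compounds for 96 hours, 37 C, 5% CO2; luciferase detection reagent then added and luminescence measured.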
# HCMV antiviral = inhibitors of human cytomegalovirus. activity change, negative = inhibition, % at 57.5 µM. 4.5% of 410,000 active. AID 1259415. HFF cells, HCMV-luciferase reporter, 72 h; active compounds read low; in the data active = activity change below about -60%; inconclusive = no clear call, values can overlap the other calls; inactive = above about -39%
#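 Cell-based, HFFs, 1000 cells/well, 16 h 37C; cpds in DMSO + HCMV-luc, MOI 1 PFU/cell; 72 h 37C; OneGlo luminescence after 5 min RT; norm. to buffer vs Salinomycin 10uM.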
# LASV entry inh = blocks Lassa virus binding to or entry into cells; Lassa virus pseudotype entry inhibition, cell reporter; 1.2% of 300,000 active; Potency, µM (highest dose often 37.9 µM), for the others: top-dose activity change, negative = inhibition, usual class: inhibitors; calls by dose curve; tested in HEK293 cells; note: potency is the fitted concentration of half-maximal effect; nearly all actives have a fitted effect of over 50% in size
# HCV inh = inhibitors of hepatitis C virus infection. Huh7.5.1 HCVcc-Cre infection, luciferase reporter, 44 h. Potency, µM (series often up to 41.8 µM), for inactives: at the highest dose activity change, negative = inhibition, hits mostly inhibitors. 3.4% of 340,000 active. AID 651820; note: potency is the fitted concentration of half-maximal effect
#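 HCVcc-Cre virus at an moi near 0.5 was added right after compound to cells cultured 4 h from seeding (1,000 cells/well). Luciferase activity was determined 44 h later, 15 min after substrate addition at RT.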
# MARV entry inh = blocks Marburg virus binding to or entry into cells; Marburg virus pseudotyped entry inhibition, cell reporter; 1.8% of 300,000 active; Potency, µM (top dose mostly 37.8 µM), inactives show top-dose activity change, negative = inhibition, most hits filed as inhibitors; calls by dose curve; tested in HEK293 cells; note: potency is the fitted concentration of half-maximal effect
# Pf growth 48h = P. falciparum growth inhibition at 48 hours (one generation). P. falciparum luciferase growth in erythrocytes, 48 h. Potency, µM (series often up to 28.7 µM), for the others: top-dose activity change, negative = inhibition, actives largely listed as inhibitors. 5.9% of 310,000 active. AID 504832; note: potency is the fitted concentration of half-maximal effect
#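 Read-out is firefly luciferase luminescence from an integrated reporter in P. falciparum, so falling signal marks reduced parasite growth. Infected erythrocytes were at 2% hematocrit and 0.1% parasitemia (final) in Albumax-supplemented RPMI 1640.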
# Starred values were filed as active, the others as inactive; ? = inconclusive; . = no result given; [ ] = another dose, or the depositor's remark. The list is not random: actives were taken first. Their share in the collection is about 14%. Unless noted, calls come from the whole dose curve; as a rule, active = well fitted inhibition curve with a large enough effect; inconclusive = small, poorly fitted or top-dose-only effect, or another doubt; inactive = no such curve, though single readings can be large or run the other way. % is set by controls: 0 for no effect and ±100 for the full control effect.
SMILES,Pf growth 96h,HCMV antiviral,LASV entry inh,HCV inh,MARV entry inh,Pf growth 48h
CCOC(=O)[C@@H](C#N)[C@@H](Cc1ccccc1)c1ccco1,.,.,.,.,1.5%,.
Cc1nn2c(=O)cc(COC(=O)c3cccs3)nc2s1,.,-1.7,?,.,.,.
COc1ccc(CNC(=O)C2CCN(S(=O)(=O)c3ccc4nc5c(c(C(=O)O)c4c3)CCCC5)CC2)cc1,.,31.0,?,.,.,.
COC(=O)Nc1ccc(S(=O)(=O)NCCO)cc1,26.8%,-11.1,7.7%,-3.9%,-1.6%,.
CCCCC(=O)NC(NC(=S)N1CCOCC1)C(Cl)(Cl)Cl (stereo not given),.,11.3,?,-5.2%,-1.4%,8.28µM*
COc1ccc(NC(=O)CSC2=Nc3ccccc3C3=NC(CCC(=O)NCc4cccs4)C(=O)N23)cc1 (stereo not given),.,-72.6*,5.1%[46.1 µM],.,.,.
CN(C)c1ccc(C(CNC(=O)c2cccc(C(F)(F)F)c2)N2CCCC2)cc1 (stereo not given),.,-35.4,?,.,.,.
Cc1ccc(S(=O)(=O)Nc2cc3c(cc2N2CCOCC2)n(C)c(=O)n3C)cc1,.,28.0,-20.4%[46.1 µM],.,-8.3%[46.1 µM],.
O=C(Nc1cc(C(F)(F)F)ccc1N1CCCCC1)c1ccco1,37.5%,?,2.4%,?,?,12.5%
O=C(Nc1nc(-c2ccccn2)cs1)c1cccc(-n2cnnn2)c1,0.928µM*,-33.5,.,?,.,1.17µM*
Cc1c(C(=O)OCC(=O)NC2CC2)oc2ccc(Br)cc12,11.8%,19.4,3.7%,-3.9%,12.1%[46.1 µM],-23.3%
C#CCOCCOCCOCCNc1nc(N2CCN(C(=O)CCCCCCCCCCNC(=O)[C@H]([C@@H](C)CC)n3cc(CCCCCN)nn3)CC2)nc(N2CCN(C(=O)CCCCCCCCCCNC(=O)[C@@H]([C@H](C)CC)n3cc(CCCCCN)nn3)CC2)n1,?,.,.,-9.7%,.,3.29µM*
Cc1ccc(N=Nc2ccc(C)cc2NC(=O)Nc2ccccc2F)cc1,?,-67.1*,.,?,.,?
CC(C(=O)NCc1ccccc1Cl)n1ccc2cc(S(=O)(=O)N3CCCCC3)ccc21 (stereo not given),.,-27.2,?,.,.,.
CC(C)(C)c1cc(O)ccc1O,10.7µM*,-26.7,.,.,.,6.01µM*
CCOCCCN(C)C1CCN(C(=O)c2oc3ccccc3c2NC(=O)c2cccc([N+](=O)[O-])c2)CC1,62.9%,0.0,?,14.1µM*,?,?
CC(=O)c1c(C)[nH]c(C(=O)OCC(=O)Nc2cc(Cl)ccc2[N+](=O)[O-])c1C,?,100.3,.,10µM*,-2.3%,9.8%
CCCCOc1ccc(C(=O)Nc2ccc3c(c2)N(C(C)=O)CCC3)cc1,.,?,5.6%[46.1 µM],.,.,.
CN(Cc1ccccc1)C(=O)c1cccc(NC(=O)Cc2ccc(NC(=O)C3CCCN(C(=O)C4CCC4)C3)cc2)c1 (stereo not given),.,-4.9,.,-12.7%[8.37 µM],.,.
CCOC(=O)c1cnc(N2CC2)nc1N,.,-68.4*,?,-8.2%,10µM*,.
Cc1cc(C(=O)COC(=O)c2ccccc2O)c(C)n1CC1CCCO1 (stereo not given),0.0%,-72.8*,.,11.2µM*,.,-4.1%
Cc1c(NC(=O)CN(c2ccc(F)cc2)S(=O)(=O)c2ccccc2)c(=O)n(-c2ccccc2)n1C,?,35.7,-1.9%,9.8%,13.7%,-0.9%
CCOc1ccc(C2C(=O)N(C3CCCCCC3)CC(=O)N2Cc2ccccc2)cc1OC (stereo not given),.,?,-14.8%[46.1 µM],.,.,.
CSc1ccc(C(=O)C2CCCN(S(=O)(=O)N(C)C)C2)cc1 (stereo not given),23.9%,1.1,-2.8%,-20.6%,11.2%[46.1 µM],1.7%
COc1cc(C(=O)Nc2ccc3c(c2)N(C(=O)CCN(C)C)c2ccccc2CC3)cc(OC)c1OC,9.28µM*,142.6,?,?,?,10.4µM*
SMILES,Pf growth 96h,HCMV antiviral,LASV entry inh,HCV inh,MARV entry inh,Pf growth 48h
COc1ccccc1NS(=O)(=O)c1cccc(C(=O)N/N=C/c2ccc([N+](=O)[O-])o2)c1,1.65µM*,-35.8,14.1µM*,11.2µM*,?,1.85µM*
COc1ccccc1CNC(=O)COC(=O)/C=C/c1ccc2ccccc2n1,.,-62.1*,.,11.2%,.,.
CC(=O)Nc1ccc(C23CC4CC(CC(C4)C2)C3)cc1,67.3%,-21.9,.,-0.6%,.,-11.4%
CC(C)(C)c1ccc(C2CC2C(=O)N/N=C\c2cc3ccccc3nc2Cl)cc1 (stereo not given),?,52.4,?,?,-4.8%,?
COc1ccc(C(=O)Nc2ccc(C(=O)OCC(=O)c3cccc4ccccc34)cc2)cc1,13.1µM*,-18.4,3.4%,-8.1%,-2.7%,?
CC1CC(=O)Nc2ccccc2N1C(=O)COc1ccccc1C(N)=O (stereo not given),.,44.1,.,.,.,.
